# The list is not random: actives were taken first. Their share in the collection is about 12%.
# Sfp PPTase inh: Sfp phosphopantetheinyl transferase inhibition; Q9F4F7; Biochemical Sfp PPTase activity, qHTS; Potency, µM, without a hit: largest response in the series, negative = inhibition, usual class: inhibitors; 310,000 tested, 3.5% active; AID 1490;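 note: the enzyme is Sfp with the accession as filed and its product quenches rhodamine fluorescence; 0% = enzyme reaction without inhibitor and -100% = no enzyme wells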
#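 Fluorescence-quenching assay with 15 nM Sfp, 5 uM rhodamine-CoA and 12.5 uM BHQ-2-labelled ybbR peptide in pH 7.6 Hepes/MgCl2 buffer. Enzyme was pre-incubated with compound for 15 min at room temperature. Rate was taken from the 30-min fluorescence change (525/598 nm).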
# PLK1 PBD inh: blocks phosphopeptide binding to human PLK1 polo-box domain; P53350; 360,000 tested, 2.8% active; Plk1 PBD binding of FITC phosphopeptide, fluorescence polarization; Potency, µM, without a hit: max response, negative = inhibition, usual class: inhibitors; note: series mostly up to about 57 µM; % is set by controls: 0 for no effect and ±100 for the full control effect; nearly all actives have a fitted effect of over 65% in size
# BAZ2B inh: inhibitors of human BAZ2B bromodomain. Q9UIF8. AlphaScreen BAZ2B-H3K14Ac peptide displacement. Potency, µM (titrated, usually from 114 µM), inactives show top-dose activity change, negative = inhibition, usual class: inhibitors. 360,000 tested, 4.4% active. AID 504333; note: % is set by controls: 0 for no effect and ±100 for the full control effect; nearly all actives have a fitted effect of over 60% in size
# Target sequence (Q9UIF8 whole entry, looked up): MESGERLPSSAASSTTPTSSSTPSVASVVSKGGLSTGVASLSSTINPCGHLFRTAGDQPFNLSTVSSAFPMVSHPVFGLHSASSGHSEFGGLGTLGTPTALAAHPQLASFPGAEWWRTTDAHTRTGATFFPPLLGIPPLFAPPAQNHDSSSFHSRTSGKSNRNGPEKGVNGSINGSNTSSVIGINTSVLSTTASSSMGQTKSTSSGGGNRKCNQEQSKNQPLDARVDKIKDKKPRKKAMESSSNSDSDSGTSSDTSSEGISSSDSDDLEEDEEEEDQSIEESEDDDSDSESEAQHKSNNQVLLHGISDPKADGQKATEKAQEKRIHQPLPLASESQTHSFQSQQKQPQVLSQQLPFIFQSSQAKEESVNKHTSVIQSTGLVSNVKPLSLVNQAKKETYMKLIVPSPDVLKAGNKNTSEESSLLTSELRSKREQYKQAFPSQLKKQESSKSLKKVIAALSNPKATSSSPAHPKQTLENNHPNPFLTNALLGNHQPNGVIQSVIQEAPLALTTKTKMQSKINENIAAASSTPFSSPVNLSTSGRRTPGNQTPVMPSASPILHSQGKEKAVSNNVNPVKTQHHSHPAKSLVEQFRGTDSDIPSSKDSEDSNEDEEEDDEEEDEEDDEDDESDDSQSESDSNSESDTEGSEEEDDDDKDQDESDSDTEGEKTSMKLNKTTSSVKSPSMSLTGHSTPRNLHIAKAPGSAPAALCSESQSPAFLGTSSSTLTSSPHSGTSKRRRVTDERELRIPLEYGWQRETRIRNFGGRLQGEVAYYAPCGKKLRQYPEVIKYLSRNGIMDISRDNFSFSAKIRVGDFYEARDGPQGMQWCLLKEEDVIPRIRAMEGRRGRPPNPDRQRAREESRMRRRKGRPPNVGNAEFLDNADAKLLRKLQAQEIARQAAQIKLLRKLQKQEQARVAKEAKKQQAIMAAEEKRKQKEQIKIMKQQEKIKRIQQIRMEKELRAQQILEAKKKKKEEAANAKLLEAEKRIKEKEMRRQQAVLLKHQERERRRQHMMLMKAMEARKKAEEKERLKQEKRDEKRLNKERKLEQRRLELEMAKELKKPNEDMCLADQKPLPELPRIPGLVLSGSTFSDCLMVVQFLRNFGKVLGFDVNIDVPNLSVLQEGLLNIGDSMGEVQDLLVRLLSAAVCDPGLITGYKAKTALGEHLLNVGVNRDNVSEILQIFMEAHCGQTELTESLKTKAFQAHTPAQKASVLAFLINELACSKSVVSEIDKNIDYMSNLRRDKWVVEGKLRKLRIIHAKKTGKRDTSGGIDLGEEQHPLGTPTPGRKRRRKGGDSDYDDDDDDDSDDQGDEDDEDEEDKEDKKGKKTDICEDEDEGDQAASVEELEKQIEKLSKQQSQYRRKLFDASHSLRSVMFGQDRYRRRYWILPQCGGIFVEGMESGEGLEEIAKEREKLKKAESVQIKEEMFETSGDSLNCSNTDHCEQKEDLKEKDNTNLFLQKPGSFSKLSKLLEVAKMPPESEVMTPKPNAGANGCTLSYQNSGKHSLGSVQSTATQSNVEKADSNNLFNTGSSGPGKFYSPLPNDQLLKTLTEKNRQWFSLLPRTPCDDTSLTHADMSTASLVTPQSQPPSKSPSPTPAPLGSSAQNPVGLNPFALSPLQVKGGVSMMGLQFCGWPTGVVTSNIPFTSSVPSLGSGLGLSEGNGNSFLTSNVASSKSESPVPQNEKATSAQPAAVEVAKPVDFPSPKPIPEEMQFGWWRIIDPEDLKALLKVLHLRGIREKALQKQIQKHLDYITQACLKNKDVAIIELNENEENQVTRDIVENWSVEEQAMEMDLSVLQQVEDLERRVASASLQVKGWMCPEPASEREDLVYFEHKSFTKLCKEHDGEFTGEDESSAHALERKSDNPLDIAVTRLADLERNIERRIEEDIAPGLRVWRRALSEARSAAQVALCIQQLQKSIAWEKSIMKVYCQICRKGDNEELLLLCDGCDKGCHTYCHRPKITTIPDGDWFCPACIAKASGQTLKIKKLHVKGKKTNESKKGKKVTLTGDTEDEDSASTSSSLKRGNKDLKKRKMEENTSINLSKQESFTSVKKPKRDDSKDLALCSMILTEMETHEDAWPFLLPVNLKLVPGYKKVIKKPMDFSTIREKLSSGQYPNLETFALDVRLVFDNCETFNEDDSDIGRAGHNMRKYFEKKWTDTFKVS
#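 AlphaScreen displacement of biotin-H3(5-23)K14Ac peptide (50 nM final) from BAZ2B (50 nM final) in PBS pH 7.4, 0.01% Tween-20; complex preformed 30 min RT, then compounds (top 110 uM) 30 min RT, beads 20 min dark.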
# G9a inh: inhibitors of human histone lysine methyltransferase G9a; Q96KQ7; G9a H3K9 monomethylation, AlphaScreen, 2 h; Potency, µM (highest dose often 102 µM), inactives show top-dose activity, negative = inhibition, actives largely listed as inhibitors; 350,000 tested, 8.8% active; AID 504332; note: % is set by controls: 0 for no effect and ±100 for the full control effect; nearly all actives have a fitted effect of over 75% in size
#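 G9a (20 nM) was preincubated 15 min with compound, then reacted 2 h at room temperature with 500 nM biotin-H3K9 peptide and 20 µM SAM. Monomethyl-H3K9 detected by AlphaScreen using anti-H3K9me1 antibody.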
# JMJD2A Tudor: inhibitors of human JMJD2A Tudor domain; O75164; AID 504339; Potency, µM (doses to about 114 µM), for the others: at the top dose activity change, negative = inhibition, usual class: inhibitors; 390,000 tested, 4.4% active; AlphaScreen JMJD2A-Tudor / H3K4me3 peptide binding; note: % is set by controls: 0 for no effect and ±100 for the full control effect; nearly all actives have a fitted effect of over 50% in size
# HP1b binding inh: blocks HP1-beta chromodomain binding to methylated histone tails; Potency, µM (top dose mostly 114 µM), for inactives: at the top dose activity change, negative = inhibition, actives largely listed as inhibitors; AlphaScreen HP1-beta / biotin-H3K9me3 peptide binding; 390,000 tested, 0.56% active; P83916; note: nearly all actives have a fitted effect of over 70% in size
#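 AlphaScreen: HP1-beta (50 nM) preformed 30 min with biotin-H3(1-18)K9me3 peptide (50 nM) in PBS pH 7.4, 0.01% Tween-20. Compound added for 30 min at RT, then streptavidin donor/nickel chelate acceptor beads (10 ug/mL) for 30 min.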
# Active calls of the source: *; ? = inconclusive; . = no result given; [ ] = dose if it differs, or a comment. Calls come from the whole dose curve; as a rule, active = well fitted curve in the direction sought with a large enough effect; inconclusive = small, poorly fitted or top-dose-only effect, or another doubt; inactive = no such curve, though single readings can be large; an effect the other way counts as inactive or inconclusive. Potency is the fitted concentration of half-maximal effect.
SMILES,Sfp PPTase inh,PLK1 PBD inh,BAZ2B inh,G9a inh,JMJD2A Tudor,HP1b binding inh
COc1ccccc1CN1CCC2(CCNCC2)CC1,3%,.,.,-1%[12.7 µM],.,.
O=C(CCc1cn(Cc2ccc(F)cc2)c2ccccc12)N1CCOCC1,6%,-11%,-27%,?,-19%,14%
CCOC(=O)c1ccc(N2C(=O)c3n[nH]c(-c4ccco4)c3C2c2ccc([N+](=O)[O-])cc2)cc1 (stereo unspecified),-15%,5%,40µM*,?,?,-25%
N#Cc1ccc(/C=C(\C(=O)C(=O)O)c2ccc3ccccc3n2)cc1,-6%,-13%,79µM*,-17%[12.7 µM],1%,30%
Cc1ccc(-c2ccc(CCC(=O)O)n2C(C)C)cc1,17%,?,?,79µM*,-30%,-3%
N#Cc1nc(Nc2ccc(F)cc2)nc(NC2CCCC2)n1,.,.,.,.,-21%,.
Cc1cc(C)cc(N(C(=O)C(F)(F)F)C(C(=O)NC2CCCCC2)c2cccs2)c1 (stereo unspecified),18%,-4%,3%,3%,-11%,21%
Cc1ccc(CN(C)C(=O)CN2C(=O)NC(c3ccccc3)(c3ccccc3)C2=O)c(C)c1,.,-2%,-9%,12%[12.7 µM],-34%,5%
CCOc1ccc(C(=O)CCC(=O)NN2CCCCC2)cc1,.,-1%,.,.,.,.
CC1(C)CC(=O)c2sc(NC(=O)C(C)(C)C)nc2C1,4%,-20%,0%,.,-1%,27%
Cc1[nH]n(-c2ccccc2)c(=O)c1N=O,4%,-6%,-28%,-8%[12.7 µM],-12%,23%
COC(=O)c1c(NC(C)=O)sc2c1CCCCC2,56µM*,?,?,8.9µM*,-12%,-13%
O=c1c2sc3ccccc3c2n(Cc2ccc(Cl)cc2)c(=O)n1Cc1ccco1,.,.,-1%,1%[59 µM],-16%,7%
CCOC(=O)c1sc2ccccc2c1S(=O)(=O)Nc1ccc(N(C)C)cc1,.,.,20µM*,8.9µM*,13µM*,-25%
CCc1cccc(C)c1NC(=S)NCCc1c(C)[nH]c2ccc(C)cc12,14%,-1%,25µM*,45µM*,45µM*,?
Cc1ccc(OCCCCN2CCCCC2)cc1,17%,-6%,-30%,-3%[59 µM],-7%,31%
CC(=O)NCCOc1cccc(OCCNC(C)=O)c1,18%,-1%,7%,11%[59 µM],-14%,35%
Cc1ccc(-c2nc(C=Nc3ccccc3)c(O)o2)cc1,0%,7%,15%,-8%,-14%,22%
Oc1c(C=Nc2ccccc2Cl)[nH]c2ccccc12,?,0%,-13%,8.9µM*,?,-22%
C/C=C/c1ccc(OCCCCNCc2ccco2)c(OC)c1,-24%,-5%,40µM*,11µM*,22µM*,?
CCOc1ccc(N=Nc2cc(C(C)C)ccc2O)cc1,6%,-2%,5.6µM*,20µM*,18µM*,14µM*
Cc1cccc(N2CCN(C(=O)c3cnn(-c4ccccc4Cl)c3C3CCN(C(=O)OC(C)(C)C)CC3)CC2C)c1 (stereo unspecified),.,.,-2%[57.1 µM],?,-34%,-22%
O=S(=O)(c1cccc(C(F)(F)F)c1)N1CCC(Oc2ccc(-n3cnnn3)cc2)CC1,.,.,2%,9%[59 µM],-9%,46%
N#CC1=C(N)n2c(s/c(=C\c3ccco3)c2=O)=C(C#N)C1c1ccco1 (stereo unspecified),-86%,?,?,?,56µM*,79µM*
CC(=O)c1cccc(NS(=O)(=O)c2ccc(N/C=C/C(=O)c3ccc(F)cc3)cc2)c1,22%,0%,?,8.9µM*,-20%,16%
SMILES,Sfp PPTase inh,PLK1 PBD inh,BAZ2B inh,G9a inh,JMJD2A Tudor,HP1b binding inh
COC(=O)C1=C(O)/C(=C\c2cc(C)n(-c3ccccc3F)c2C)N=C1C,4%,-22%,56µM*,?,-12%,12%
COC(=O)[C@]1(C)CCC[C@]2(C)c3ccc(C(C)C)cc3C(=O)CC12 (stereo partly specified),-10%,.,.,.,.,.
CSC1=NSC2=NC(=O)/C(=C\c3ccc(OC(=O)c4ccco4)cc3)C(=N)N12,-8%,?,?,?,-10%,14%
CC1(C)Cc2ccccc2C(NNC(=O)c2ccccn2)=N1,9%,-5%,32µM*,12%[59 µM],45µM*,27%
NS(=O)(=O)c1ccc(NC(=S)NC2CCCCC2)cc1,7.9µM*,11µM*,-29%,25µM*,-14%,-4%
COc1ccccc1CCNC(=O)Cc1c(C)c2cc3c(C(C)(C)C)coc3c(C)c2oc1=O,.,.,-20%,-30%[59 µM],-22%,32%
O=C(Nc1ccc2c(c1)OCO2)c1ccccc1SCC(=O)N1CCCC1,-2%,0%,13%,-12%[12.7 µM],-5%,26%
COC(=O)c1c(=O)n(O)c2ccc(OC)cc2[n+]1[O-],?,-16%,?,32µM*,?,15%
COc1ccc(CNCCc2ccc([N+](=O)[O-])cc2)c(OC)c1OC,11%,-7%,50µM*,-13%[0.501 µM],79µM*,2%
CCN(Cc1ccccc1)C(=O)Cn1c(=O)n(-c2ccc(Cl)cc2)c(=O)c2c(C)c(C(=O)N(C)C)sc21,.,.,-5%,11%[59 µM],13µM*,7%
O=C(N/N=C/c1ccc(Cl)cc1Cl)c1cccc(N2CCCC2=O)c1,-42%,-1%,-8%,-4%,-11%,9%
C=CCN=Cc1sc2ccc(OCC)cc2c1O,?,.,-11%,45µM*,.,.
COC(=O)c1c(NC(=S)Nc2ccc(C(=O)N3CCOCC3)cc2)sc2c1CCC2,?,-21%,-23%,50µM*,-16%,10%
CCC(COC(=O)c1ccccc1)Oc1cc(NCc2ccccc2)c2ncn(C(C)C)c2c1 (stereo unspecified),.,-16%,.,.,45µM*,-21%
COc1cccc(-c2csc(N3CCN(C(=S)Nc4ccccc4C)CC3)n2)c1,11%,-2%,?,-13%[0.501 µM],-22%,3%
CCOc1cc(N2CCOCC2)c(OCC)cc1NC(=O)COC(=O)CCOc1ccc(C(C)(C)C)cc1,.,-6%,35µM*,4%[0.501 µM],20µM*,?
CCNC(=S)N(CCc1c(C)[nH]c2ccc(C)cc12)Cc1cccnc1,6%,-7%,?,11%[2.33 µM],?,?
COCCNC(=O)CCN1C(=O)c2cccnc2Oc2ccc(C)cc21,.,.,1%,2%[59 µM],2%,41%
O=C(Nc1ccc2nc(-c3cccs3)[nH]c2c1)c1ccco1,3%,0%,1%,?,0%,42%
COc1ccc(CNc2cc(-c3ccccc3CN(C)C)ncn2)c(OC)c1,-10%,.,.,.,.,.
